Assay outcomes from PubChem.
Rows were chosen to be rich in hits. Some 21% of all compounds tested hit in one or more screens of this group.
RORg inh = blocks mouse ROR gamma transcriptional activity; P51450; Drosophila S2 Gal4-RORgamma UAS-luciferase reporter, 20 h; Potency, µM (top dose mostly 53.6 µM), inactives show at the top dose activity change, negative = inhibition, most hits filed as inhibitors; hit rate 5.4% among 310,000; AID 2551; further: potency means the concentration at half of the fitted maximal effect; nearly all actives have a fitted effect of over 60% in size
Target sequence (P51450 whole entry, looked up, the tested form may be a part): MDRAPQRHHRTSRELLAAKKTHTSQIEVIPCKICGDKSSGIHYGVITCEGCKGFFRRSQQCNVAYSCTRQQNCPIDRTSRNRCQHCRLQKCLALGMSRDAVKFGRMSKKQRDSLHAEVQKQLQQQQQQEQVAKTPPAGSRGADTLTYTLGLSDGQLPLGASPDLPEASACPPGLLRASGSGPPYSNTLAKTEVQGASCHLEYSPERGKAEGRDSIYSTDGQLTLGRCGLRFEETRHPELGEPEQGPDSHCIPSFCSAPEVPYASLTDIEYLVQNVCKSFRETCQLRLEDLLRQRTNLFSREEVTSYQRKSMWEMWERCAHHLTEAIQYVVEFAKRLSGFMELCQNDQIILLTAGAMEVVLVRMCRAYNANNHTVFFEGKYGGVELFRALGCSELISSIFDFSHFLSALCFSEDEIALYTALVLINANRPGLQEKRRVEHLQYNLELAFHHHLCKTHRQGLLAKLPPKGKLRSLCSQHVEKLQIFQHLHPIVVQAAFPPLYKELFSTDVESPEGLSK
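Read-out: Photinus luciferase luminescence; inhibitors lower reporter signal. Insect Schneider cells with Gal4-ROR gamma fusion under metallothionein promoter, UAS reporter; 700 uM final copper sulfate induction, 20 hr, ambient temperature.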
TDP1 cell CPT = DT40-hTDP1 cell growth loss with CPT | hit rate 12% among 420,000 | Potency, µM (doses to about 46.2 µM), for inactives: at the highest dose activity change, negative = growth inhibition, hits mostly inhibitors | chicken DT40 Tdp1-/-;hTDP1 cells + 20 nM CPT, ATP luminescence, 48 h; further: potency means the concentration at half of the fitted maximal effect; nearly all actives have a fitted effect of over 55% in size
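Chicken DT40 Tdp1-/- cells stably complemented with human TDP1 were seeded at 400 cells/well in medium containing 20 nM camptothecin, exposed to pin-transferred compounds, and grown at 37 °C for at least 48 hr. Viability was read as ATP luminescence.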
TDP1 cell noCPT = qHTS for Inhibitors of human tyrosyl-DNA phosphodiesterase 1 (TDP1): qHTS in cells in absence of CPT | Potency, µM (doses to about 46.2 µM), inactives show at the highest dose activity change, negative = growth inhibition, hits mostly inhibitors | DT40 Tdp1-/- hTDP1 cells, no CPT, ATP luminescence, 48 h | AID 686978, 2013 | hit rate 15% among 420,000; further: potency means the concentration at half of the fitted maximal effect; nearly all actives have a fitted effect of over 55% in size
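Chicken DT40 Tdp1-/- cells stably complemented with human TDP1 were seeded at 400 cells/well with DMSO in place of 20 nM camptothecin. After compound pinning, cells grew at least 48 hr at 37 °C; viability read by CellTiter-Glo luminescence.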
ELG1 DNA repair = inhibitors of ELG1-dependent DNA repair in HEK293T cells; HEK293T ELG1-luciferase reporter, luminescence, 16 h; DNA damage induced by 5-fluorouridine; AID 504467; Potency, µM (doses to about 46.1 µM), for inactives: at the top dose activity change, negative = inhibition, usual class: inhibitors; hit rate 2.3% among 330,000; further: potency means the concentration at half of the fitted maximal effect; nearly all actives have a fitted effect of over 55% in size
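HEK293T cells expressing luciferase-tagged ELG1 (2,000/well) received 5-Fluorouridine plus compound or DMSO for 16 hr at 37 °C. Luciferase was read by ONE-Glo luminescence after 30 min at room temperature.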
IL1B secr inh = blocks inflammasome-driven IL-1 beta release. THP-1 LPS/ATP IL-1B secretion, AlphaLISA, 16 h; hits give low values. activity change, % at 57.5 µM. hit rate 4.7% among 360,000. AID 743279; in the data active means activity change below about -50%; inconclusive means mostly about -30% to -49%
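THP-1 cells pretreated 1 hr with compounds (up to 57.5 uM final), then stimulated with LPS (250 ng/mL final) plus ATP (1.25 mM final); secreted IL-1B measured by AlphaLISA after 16 hr, decreased signal indicating inhibition.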
Gal4-VP16 FLuc = Gal4-VP16 reporter inhibition counter-screen; hit rate 3.5% among 310,000; Potency, µM (highest dose often 53.6 µM), for inactives: top-dose activity, negative = inhibition, usual class: inhibitors; Drosophila S2 Gal4-VP16 UAS-luciferase, luminescence, 20 h;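 further: Gal4-VP16 expression switched on by copper sulfate through the metallothionein promoter; potency means the concentration at half of the fitted maximal effect; nearly all actives have a fitted effect of over 50% in size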
Numbers without * were called inactive; u = inconclusive; x = no result shown; ! = not active in a repeat; [ ] = remark or other dose. Unless noted, the call rests on the fitted dose curve; in most records, active means well fitted curve in the direction sought with a large enough effect; inconclusive means small, poorly fitted or top-dose-only effect, or another doubt; inactive means no such curve, though single readings can be large; an effect the other way counts as inactive or inconclusive. On the % scale 0 is the no-effect control and ±100 the full control effect.

SMILES	RORg inh	TDP1 cell CPT	TDP1 cell noCPT	ELG1 DNA repair	IL1B secr inh	Gal4-VP16 FLuc
Clc1ccccc1-c1nn2c(COc3ccccc3)nnc2s1	u	-19.4%	-25.1%	-0.4%	-19.8	-9.2%
Cc1ccccc1SCC(=O)N/N=C/c1ccc(F)cc1	5.0%	u	3.8%	-8.2%	-4.1	4.8%
CCc1nc2c(OCc3cc(Cl)cc(Cl)c3)cccn2c1N(C=O)Cc1ccc(OC)cc1	x	23.1µM*	u	x	-78.5*	x
CC(=O)c1sc2nsc(SCCN3CCCC3)c2c1N	-44.7%	25.9µM*	u	0.0%	-93.4*	-11.1%
CCOc1ccccc1CNc1nc2nc(C)c(CC(=O)OC)c(=O)n2[nH]1	x	-0.4%	-13.1%	x	x	x
OCc1ccc(-c2nn(Cc3ccccc3)c3ccccc23)o1	x	11.2µM*!	17.8µM*!	-2.6%	-11.3	x
O=C(Nc1ccc2nccnc2c1)N1CCCCCC1	x	u	-26.8%	x	x	x
Cc1cccc(C)c1OCc1cc(=O)n2ccsc2n1	x	-25.9%	u	x	x	x
O=C(Nc1ccccn1)c1ccccc1	x	4.4%	-3.7%	x	-3.3	x
Nc1ccc(S(=O)(=O)N2CCCC2)cc1Cl	20.8%	-26.9%	-0.4%	-8.0%	28.0	3.0%
C[C@H]1O[C@@H](O[C@H]2CC[C@@]3(C)C(CC[C@]4(C)C3C=CC3=C5CC(C)(C)CC[C@]5(CO)[C@H](O)C[C@]34C)[C@]2(C)CO)[C@H](O)[C@@H](O[C@@H]2O[C@H](CO)[C@@H](O)[C@H](O)[C@H]2O)[C@H]1O (stereo partly specified)	x	-4.6%	-2.8%	14.3%	-15.9	x
N#C/C(=C\c1ccc(Sc2ccc(Cl)cc2)o1)c1nc2ccccc2[nH]1	u	20.6µM*	13µM*	u	0.0	u
COc1cc2c(cc1OC)-c1n[nH]c(=S)n1C(C)(C)C2	7.94µM*	7.3%	0.0%	u	-1.9	u
CCOC(=O)CSc1nc(N2CCOCC2)c2c(c1C#N)CC(C)(C)OC2	3.9%	5.8%	-4.5%	2.06µM*	0.3	-4.0%
C[C@H](CO)N1C[C@H](C)[C@H](CN(C)S(=O)(=O)c2cccc(F)c2)Oc2cc(Br)ccc2S1(=O)=O	x	25.9µM*	20.6µM*	x	-16.4	x
O=C(Cc1ccccc1Cl)Nc1cccc(S(=O)(=O)N2CCCCCC2)c1	x	-6.9%	-5.7%	u	-51.9*	x
Cn1nc(-c2ccc(N3CCCCC3)c(NC(=O)c3ccco3)c2)c2ccccc2c1=O	-42.3%	20.6µM*	16.4µM*	u	31.7	-26.5%
CC(C)(C)CC(C)(C)NCC(=O)Nc1c2c(nc3ccccc13)CCC2	4.9%	-29.9%	u	u	u	0.7%
O=C(N[C@H](CO)Cc1ccccc1)[C@H]1O[C@@H](n2ccc(=O)[nH]c2=O)[C@H](O)[C@@H]1O	x	-4.6%	0.6%	x	-21.4	x
CNC(=O)c1[nH]cnc1C(=O)Nc1ccc(C)cc1	3.98µM*	-21.5%	-10.4%	u	11.4	4.47µM*
CCOc1ccc(-c2nc3c(C#N)c[nH]n3c2NC2CCCC2)cc1	x	10.3µM*	16.4µM*	x	x	x
COc1cccc(/C=N/NC(=O)c2cc(-c3ccccn3)nc3ccccc23)c1O	x	9.2µM*	8.2µM*	u	87.2	x
Clc1ccc(C[n+]2cc(-c3ccccc3)n3c2CCCCC3)c(Cl)c1	u	0.461µM*	0.259µM*	u	-91.2*	12.6µM*
COc1ccc(S(=O)(=O)N2CCC(C(=O)NCC3CCCCC3)CC2)cc1	5.0%	3.2%	u	5.7%	-5.6	14.9%
COc1ccc(-c2nnn3c2nc(NCc2ccccc2)c2ccccc23)cc1	6.3%	-18.6%	15.8%	u	33.0	4.2%
SMILES	RORg inh	TDP1 cell CPT	TDP1 cell noCPT	ELG1 DNA repair	IL1B secr inh	Gal4-VP16 FLuc
CCN(CC)c1ccc(/C=N/NC(=S)NCc2ccccc2)c(O)c1	8.91µM*	u	u	u	63.4	7.08µM*
O=C(Nc1ccc(N2CCN(c3ccc(F)cc3)CC2)c(C(=O)O)c1)c1cccs1	x	-3.5%	-10.7%	x	x	x
COc1ccc(C(=O)/C=C/N(C)C)cc1OC	12.3%	u	u	-0.2%	-12.6	0.9%
C=CCn1c(SCC(=O)Nc2ccc(OC)cc2)nnc1-c1cnccn1	-16.3%	-1.6%	-14.5%	0.2%	-3.4	-8.9%
COc1ccc(CN(Cc2nc3ccccc3c(=O)[nH]2)C(=O)c2ccco2)cc1	u	1.0%	-4.9%	-3.8%	22.6	-1.7%
COc1ccc(Cl)cc1NC(=O)CCc1nc(-c2ccccc2F)no1	13.9%	23.1µM*!	16.4µM*	u	15.2	-8.6%
Cc1ccc(S(=O)(=O)N2CCN(CCOc3c(Cl)cccc3Cl)CC2)cc1C	x	20.6µM*	u	-0.6%	-0.9	x
Cc1ccc2nc(Cl)c(/C=N/Nc3ccc(C(=O)O)cc3)cc2c1	3.16µM*	-6.1%	u	u	30.0	7.08µM*
CCOC(=O)c1c(C)[nH]c(C)c1S(=O)(=O)N(C)CC(=O)Nc1cccc(C(F)(F)F)c1	x	u	-17.1%	x	x	x
Cc1ccc(Cn2c(=O)n(CCc3ccccc3)c(=O)c3c(C)c(C)sc32)cc1	x	-13.3%	u	x	x	x
C/C(=N\NC(=O)c1cc(-c2cccnc2)nc2ccccc12)c1ccc(O)cc1O	0.631µM*	11.6µM*	10.3µM*	u	49.3	0.562µM*
CSCC[C@H](NC(=O)c1ccc(NC[C@@H](N)CS)cc1-c1ccccc1)C(=O)O	-3.0%	x	x	x	x	-4.8%
O=C(OCc1ccccc1C(F)(F)F)c1ccc(Br)c(S(=O)(=O)N2CCOCC2)c1	x	u	u	x	-11.6	x
COC1=C[C@@H](C)C2CC3OC(=O)C[C@H]4C(C)=C(OC)C(=O)C([C@@]2(C)C1=O)[C@@]34C (stereo partly specified)	-0.7%	-11.5%[9.04 µM]	-2.2%[9.04 µM]	x	x	-0.3%
CN1C2=CC=CC=CC2=[N+](C)C12C=CC(=[N+]([O-])[O-])C=C2[N+](=O)[O-] (stereo unspecified)	u	u	u	-13.2%	3.5	1.3%
NCCCC[C@H]1CN=C(N)N1CCCCC1CCCCC1	x	u	u	x	-64.0*	x
C#CCOCCOCCOCCNc1nc(N2CCN(C(=O)CCCCCCCCCCNC(=O)[C@H](CCCCN)n3cc(C[C@@H](C)CC)nn3)CC2)nc(N2CCN(C(=O)CCCCCCCCCCNC(=O)[C@@H]([C@H](C)O)n3cc(C)nn3)CC2)n1	x	4.61µM*	5.17µM*	u	u	x
COc1ccc(C(CC(=O)c2ccccc2)C2CCCCC2=O)cc1 (stereo unspecified)	-14.4%	16.4µM*	-28.7%	-6.4%	-2.9	13.0%
